Measured values reported in PMC4336329 (PLoS ONE, 2015).
Out of some 310,000 compounds screened, about 14,000 (4.5%) showed an effect of 50% or more. Effects have a minus sign here. What follows is part of a selection rich in strong results, with near analogues and random picks from the rest.

Target: human ether-à-go-go-related gene (hERG) potassium channel (human, UniProt Q12809)
Assay: primary screen, population patch clamp on CHO cells stably expressing hERG; higher = less effect of the substance
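Also: peak tail current of the secondary pulse compared with the same well before compound.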

human ether-à-go-go-related gene (hERG) potassium channel, sequence (Q12809 whole entry, looked up): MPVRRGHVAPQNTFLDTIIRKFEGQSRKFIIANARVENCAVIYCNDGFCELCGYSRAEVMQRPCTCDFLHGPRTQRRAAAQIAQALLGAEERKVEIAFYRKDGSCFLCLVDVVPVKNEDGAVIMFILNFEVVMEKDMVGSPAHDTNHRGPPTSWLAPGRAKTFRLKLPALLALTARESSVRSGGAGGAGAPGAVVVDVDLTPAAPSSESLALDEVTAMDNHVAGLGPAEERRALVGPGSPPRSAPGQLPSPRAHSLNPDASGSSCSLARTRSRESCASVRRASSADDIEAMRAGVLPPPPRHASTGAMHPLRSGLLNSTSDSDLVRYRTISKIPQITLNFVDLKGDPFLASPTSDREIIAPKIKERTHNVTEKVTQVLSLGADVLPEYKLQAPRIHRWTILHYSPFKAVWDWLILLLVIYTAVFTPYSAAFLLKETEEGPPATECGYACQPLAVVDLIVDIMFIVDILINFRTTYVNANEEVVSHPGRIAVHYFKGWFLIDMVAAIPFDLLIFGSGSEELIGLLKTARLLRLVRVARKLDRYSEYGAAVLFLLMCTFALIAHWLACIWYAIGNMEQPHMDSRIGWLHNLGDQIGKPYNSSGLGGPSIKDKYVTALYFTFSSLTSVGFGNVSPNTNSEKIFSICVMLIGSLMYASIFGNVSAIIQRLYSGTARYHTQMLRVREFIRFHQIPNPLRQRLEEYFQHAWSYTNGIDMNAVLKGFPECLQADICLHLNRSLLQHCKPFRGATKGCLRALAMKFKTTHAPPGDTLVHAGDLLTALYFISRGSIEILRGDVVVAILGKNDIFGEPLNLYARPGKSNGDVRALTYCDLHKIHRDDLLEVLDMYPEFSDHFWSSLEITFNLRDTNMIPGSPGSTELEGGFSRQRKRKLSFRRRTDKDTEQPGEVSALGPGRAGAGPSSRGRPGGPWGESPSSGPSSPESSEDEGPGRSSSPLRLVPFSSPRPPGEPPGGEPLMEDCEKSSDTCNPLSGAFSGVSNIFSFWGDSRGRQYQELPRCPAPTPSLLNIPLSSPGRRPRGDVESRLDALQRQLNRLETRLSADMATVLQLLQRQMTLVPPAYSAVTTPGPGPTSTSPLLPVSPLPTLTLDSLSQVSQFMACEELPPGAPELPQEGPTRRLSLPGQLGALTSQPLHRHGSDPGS

Row | SMILES | hERG current change (%, negative = inhibition) at 10uM [%]
1 | CC1CCCC(C)N1CC(O)COc1c(F)cc(Br)cc1F.Cl (stereo not drawn) | -57.7
2 | COc1cc2c3c(c1OC)C1(C=CC(=NO)C=C1)CC3N(C(C)=O)CC2 (stereo not drawn) | 13.8
3 | COc1ccc(C(=O)Nc2ccccc2N2CCOCC2)cc1S(=O)(=O)N1CCCC1 | -24.5
4 | CCN(CC)CCn1c(NCc2ccco2)nc2ccccc21.Cl | -73
5 | CC(C)COC(=O)Nc1ccccc1C(=O)N1CCOCC1 | 9.75
6 | COc1ccc(/C=C2\SC(=S)N(CCC(=O)Nc3ccccn3)C2=O)cc1OC | 26.2
7 | Cc1ccc(C2OC(=O)C=C2c2ccccc2)cc1 (stereo not drawn) | 3.71
8 | C/C(=N\Nc1nc(C(C)(C)C)cs1)c1ccccc1 | 16.4
9 | COc1ccc(C2(C)ON(c3ccccc3C(F)(F)F)C2=O)cc1 (stereo not drawn) | 5.36
10 | Cc1ccc(C)c(N2CCN(C(=O)c3ccc(CS(=O)Cc4cccc(Cl)c4)o3)CC2)c1 (stereo not drawn) | -6.6
11 | CCNC(=O)COC(=O)C1CCC(=O)N(c2ccc(OC)cc2)C1c1ccc(OC)cc1 (stereo not drawn) | -32.2
12 | CCOc1ccc2[nH]c(=O)c(CN(CCO)C(=O)c3ccccc3F)cc2c1 | -0.495
13 | CC(=O)c1cccc(NC(=O)N2CCC(c3ccc(C)cc3)C2)c1 (stereo not drawn) | -13.8
14 | CCN1CCN(Cc2ccc(NC(=O)Nc3ccc(OC)cc3)cc2)CC1 | -7.9
15 | Cc1sc2ncnc(N[C@@H](CCC(=O)O)C(=O)O)c2c1C | 10.1
16 | COc1ccc(N2CCN(CC(O)COc3c(OC)cccc3OC)CC2)cc1.Cl (stereo not drawn) | -35.3
17 | CC(=O)N1CCN(c2cc(N3CCCC3)c(F)cc2[N+](=O)[O-])CC1 | 5.05
18 | Cc1cc(N2CCN(S(=O)(=O)c3ccc(Cl)cc3)CC2)c2ccccc2n1 | -77.8
19 | O=C(C1CCCO1)N1CCN(C(=S)Nc2ccc(Cl)c(Cl)c2)CC1 (stereo not drawn) | -30.2
20 | O=C(COC(=O)C1CCCC1)Nc1ncc(Cl)cc1Cl | 5.91
21 | CCN(C1CCCCC1)S(=O)(=O)c1ccc(C(=O)O)cc1 | 6.74
22 | COc1ccc(N/C=C2\CCc3ccccc3C2=O)cc1 | 0.787

Row | SMILES | hERG current change (%, negative = inhibition) at 10uM [%]
23 | Cc1cc[n+](CC[n+]2ccc(C)cc2)cc1.[Br-] | 16.7
24 | O=C(NCCCNC(=O)c1cnccn1)c1ccc(Cl)c(Cl)c1 | -15.6
25 | Cc1nc2ccc(S(=O)(=O)NCC(=O)NCc3ccc(Cl)cc3)cc2s1 | 17.4
26 | CCCc1c(C)c2cc(C)ccc2[nH]c1=O | -25.3
27 | Cc1ccc(OC(C)C(=O)N2CC(=O)Nc3ccccc32)cc1 (stereo not drawn) | -67.7
28 | O=S(=O)(Cc1ccccc1)NCC1CCCN(Cc2cccc3nonc23)C1 (stereo not drawn) | -12.2
29 | COc1ccc(NC(=O)CCN2CCN(c3ccc(F)cc3)CC2)cc1 | -33
30 | CC(C)OCCCNC(=O)c1ccc2c(=O)n(Cc3ccc4c(c3)OCO4)c(=S)[nH]c2c1 | 21.3
31 | Cc1cc(C)c(S(=O)(=O)N2CCN(C(=O)C3CCCO3)CC2)c(C)c1 (stereo not drawn) | -17.1
32 | CC(C)C[C@@H](COc1ccccc1)N1CCN(CCc2ccccc2)CCC1=O | -77.5
33 | COc1ccc(C2C(C#N)=C(N)N(N(C)C)C3=C2C(=O)CCC3)cc1 (stereo not drawn) | 9.88
34 | O=C(CCN1C(=O)c2ccccc2C1=O)N1CCC(c2ccccc2)C1 (stereo not drawn) | -43
35 | CCOC(=O)C1C(=O)C=C(c2ccc(C)cc2)CC1c1cccc([N+](=O)[O-])c1 (stereo not drawn) | -4.88
36 | O=C(C[n+]1ccc(-c2nnc3n2CCC3)cc1)c1ccc(Cl)c(Cl)c1.[Br-] | -14
37 | O=C(NCC1CCCO1)C1CCCN(Cc2cnn(-c3ccccc3)c2-n2cccc2)C1 (stereo not drawn) | -11.2
38 | Cc1c(NC(=O)CSc2ncnc3ccccc23)c(=O)n(-c2ccccc2)n1C | -38.8
39 | COC(CNC(=O)c1ccc(CS(=O)(=O)c2c(Cl)cccc2Cl)o1)OC | 21.2
40 | CCN(CC)S(=O)(=O)c1ccc(N2CCCCC2)c(C(=O)Nc2ccccc2N2CCOCC2)c1 | -51.1
41 | COc1ccccc1NC(=O)CSc1nnc(C)n1Cc1ccccc1 | -34.5
42 | COc1ccc(C(=O)Nc2nnc(S(=O)(=O)N3CCCCCC3)s2)cc1OC | -0.855
43 | COc1ccccc1-n1c(=O)c2c3c(sc2n2c(SC(C)C)nnc12)CCC3 | -4.22
44 | O=C(N/N=C/C=C/c1ccccc1)C1CC1(c1ccccc1)c1ccccc1 (stereo not drawn) | -1.54

Row | SMILES | hERG current change (%, negative = inhibition) at 10uM [%]
45 | O=C(c1ccccc1)N1CCN(c2ccc([N+](=O)[O-])c(NCc3cccnc3)c2)CC1 | -69.7
46 | Cc1cc(OCC(=O)NC2CCS(=O)(=O)C2)c2c3c(c(=O)oc2c1)CCC3 (stereo not drawn) | -3.87
47 | N#Cc1c(Cl)nsc1NC(=O)c1ccccc1 | 8.24
48 | O=C(Nc1ccc(Cl)cc1)N1CCCN(c2ccc(C(F)(F)F)cc2[N+](=O)[O-])CC1 | 4.29
49 | CCOC(=O)c1ccc(NC(=S)N(Cc2cccnc2)Cc2ccco2)cc1 | -53.2
50 | Cc1ccc(N(CC2=NCCN2)c2cccc(O)c2)cc1.Cl | -58.3
51 | Cc1c(NC(=O)C(C)OC(=O)c2cc(Cl)ccc2O)c(=O)n(-c2ccccc2)n1C (stereo not drawn) | 15.3
52 | COc1ccc(C(=O)Nc2ccc3nc(N4CCCCC4)cc(C)c3c2)c(OC)c1 | 4.06
53 | Cc1cc(Cl)c(S(=O)(=O)NCc2cccnc2)cc1OCC(=O)NC1CCCCC1 | -53.2
54 | CCOc1ccc(NC(=O)CSc2nc3ccccc3c(=O)n2CCCC(=O)N2CCCC2)cc1 | -23.8
55 | Cc1ccc2[nH]c3c(=O)n(Cc4ccncc4)cnc3c2c1 | 4.77
56 | CSc1ccc(CN2CCN(C(C)C)C(CCO)C2)cc1 (stereo not drawn) | -24
57 | N#Cc1ccc(CSc2nnc(-c3ccncc3)n2CCc2ccccc2)cc1 | -74.1
58 | COCCN(C(=O)CSc1nnc(-c2ccccc2C)n1C)c1c(N)n(Cc2ccccc2)c(=O)[nH]c1=O | 38.4
59 | CCc1ccc(N/C(=N/c2nc(C)cc(C)n2)NC(C)=O)cc1 | -67
60 | O=C(NCCNS(=O)(=O)c1ccccc1)N1CCOCC1 | 18.3
61 | O=c1c2cc([N+](=O)[O-])cc([N+](=O)[O-])c2[nH]n1-c1ccccc1 | 17.2
62 | COc1cccc(NC(=S)NCc2cccnc2)c1 | 8.76
63 | COc1ccccc1OCC(=O)[O-].[Na+] | 4.6
64 | Cc1ccc(/C=N/n2c(COc3ccccc3)n[nH]c2=S)s1 | 14.6
65 | Cc1ccc(-n2c(SCC(=O)Nc3cc(S(=O)(=O)N4CCOCC4)ccc3Cl)nc3ccccc3c2=O)cc1 | 2.71
66 | COc1ccc([C@H]2CC(=O)C=C(c3ccc4c5c(cccc35)CC4)C2)cc1 | 16
